# FMDV antiviral = blocks foot and mouth disease virus. FMDV antiviral cell-based qHTS. Potency, µM (doses to about 57.9 µM), hits mostly inhibitors. 410,000 tested, 1.2% active. AID 1159524; calls by dose curve; tested in HEK293T cells; note: read-out not given here; nearly all actives have a fitted effect of over 45% in size
# HCMV inh = human cytomegalovirus inhibition; HFF cells, HCMV-luciferase reporter, 72 h; active compounds read low; activity change, negative = inhibition, % at 57.5 µM; 410,000 tested, 4.5% active; in the data active = activity change below about -60%; inconclusive = no clear call, values can overlap the other calls; inactive = above about -39%
#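 After 16 h attachment at 37C, HFF cells received test compound and HCMV-luciferase (1 PFU/cell); reporter luminescence read 72 h later, data normalized against buffer-only and known inhibitor Salinomycin.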
# HCV inh = inhibitors of hepatitis C virus infection; Huh7.5.1 HCVcc-Cre infection, luciferase reporter, 44 h; Potency, µM (titrated, usually from 41.8 µM), hits mostly inhibitors; 340,000 tested, 3.4% active; active = well fitted inhibition curve with a large enough effect; inconclusive = small, poorly fitted or top-dose-only effect, or another doubt; inactive = no such curve, though single readings can be large or run the other way
#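 HCVcc-Cre virus at an moi near 0.5 was added right after compound to cells cultured 4 h from seeding (1,000 cells/well). Luciferase activity was determined 44 h later, 15 min after substrate addition at RT.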
# LASV entry inh = blocks Lassa virus binding to or entry into cells | Lassa virus pseudotype entry inhibition, cell reporter | Potency, µM (doses to about 37.9 µM), hits mostly inhibitors | 300,000 tested, 1.2% active | AID 540256; calls by dose curve; tested in HEK293 cells; note: nearly all actives have a fitted effect of over 50% in size
# MARV entry inh = Marburg virus entry inhibition | Marburg virus pseudotyped entry inhibition, cell reporter | Potency, µM (series often up to 37.8 µM), usual class: inhibitors | 300,000 tested, 1.8% active; calls by dose curve; tested in HEK293 cells
# SARS PLP yeast = blocks SARS-CoV papain-like protease in a yeast assay. 330,000 tested, 0.19% active. Potency, µM (series often up to 32.9 µM), actives largely listed as activators. S. cerevisiae expressing SARS-CoV PLpro, growth rescue. AID 485353; calls by dose curve; note: nearly all actives have a fitted effect of over 55% in size
# Numbers stand for hits; n = inactive; u = inconclusive; x = no result given; + = active, no number; ! = a repeat was not active; [ ] = remark or other dose. The list is not random: actives were taken first. Their share in the collection is about 8%.
SMILES,FMDV antiviral,HCMV inh,HCV inh,LASV entry inh,MARV entry inh,SARS PLP yeast
Cc1ccccc1-c1nc(CN2CCC(C(=O)NCc3ccc(F)cc3)CC2)c(C)o1,n,n,x,n,u,x
O=C(N/N=C/c1ccc([N+](=O)[O-])s1)c1ccncc1,n,x,u,n,u,n
COc1ccccc1CN1CCOc2ccc(CN3CCC(Oc4cccnc4)CC3)cc2C1,n,x,x,x,x,x
COc1ccc2c3c(n(C)c2c1)[C@@H](CO)N(C(=O)c1ccncc1)CC31CCN(C(C)=O)CC1,x,n,x,x,x,x
COC(=O)c1sc(NC(=O)c2ccc(Cn3cc(Cl)cn3)o2)c(C#N)c1C,u,-106,n,n,u,n
O=c1[nH]c(-c2ccccc2)ncc1OCc1ccccc1,n,-63,n,n,u,x
Cc1ccc(S(=O)(=O)N(C)C)cc1NC(=O)COC(=O)/C(=C/c1ccc(F)cc1)c1cccs1,u,n,11µM,u,u,n
N/C(=N\OC(=O)c1cccc(Cn2cc(C(F)(F)F)ccc2=O)c1)c1ccccc1,n,u,u,x,x,n
CCOC(=O)c1c(C)n(-c2ccccc2)c2ccc(OCCN(C)C)cc12,n,n,15.8µM,u,u,n
Cc1nn(C)c2c1c(C(F)(F)F)cc(=O)n2CC(=O)NCCC(C)C,n,n,x,n,x,x
COc1ccc(OC)c(C2=NOC(C(=O)N3CCCc4ccccc43)C2)c1 (stereo not drawn),n,-60.0,u,n,n,n
COc1cccc(-c2ncn(CCc3ccccc3OC)c2CC(C)C)c1,x,-88,x,x,x,x
CC(=O)OC[C@H]1O[C@H](CC=NO[C@@H](C)c2cc(-c3c(C)cc(C)cc3C)no2)C=C[C@@H]1OC(C)=O,x,x,x,x,n,x
Cc1cccc(C(CC(=O)O)n2cccc2)c1 (stereo not drawn),n,n,n,n,n,n
CN(Cc1ccccc1)C(=O)c1ccc(NC(=O)Cc2ccc(NC(=O)C3CCCN(S(=O)(=O)c4cccc([N+](=O)[O-])c4)C3)cc2)cc1 (stereo not drawn),n,n,13µM,x,x,x
CCOC(=O)c1cc(-c2ccccc2)n(-c2cccc(C(=O)Nc3ccc(OC)cc3)c2)c1C,n,+,x,n,x,x
O=C(O)CCS(=O)(=O)c1nc(-c2cccs2)cc(C(F)(F)F)n1,n,n,n,n,n,n
CCOC(=O)c1c(-c2ccc(C)cc2)cn2ccccc12,n,n,10µM,n,n,n
C=CC(COCc1ccccc1)N(C(=O)OC(C)(C)C)S(=O)(=O)c1ccccc1Br (stereo not drawn),u,n,n,x,x,n
COc1ccccc1C1CN(Cc2cccc(OCCO)c2)Cc2ccccc2O1 (stereo not drawn),n,x,x,x,x,x
CCOC(=O)c1ccc(NC(=O)C2CCCN(S(=O)(=O)c3ccc(F)cc3)C2)cc1 (stereo not drawn),22µM,n,u,u,u,n
Cc1ccc(S(=O)(=O)N(CC(O)Cn2c3ccccc3c3ccccc32)c2cccc(C(N)=O)c2)cc1 (stereo not drawn),u,-80.2,x,u,u,x
CCCN1CCN(CCCNC(=S)Nc2ccc3nc(N4CCN(CC)CC4)cc(C)c3c2)CC1,n,u,u,x,x,n
COc1cc(OC)c(C(=O)Nc2ccc3ccccc3c2)cc1OC,n,x,n,n,n,n
COc1ccc(CNc2nc(-c3cccc(NS(C)(=O)=O)c3)nc3ccccc23)c(OC)c1,n,x,x,x,x,x
SMILES,FMDV antiviral,HCMV inh,HCV inh,LASV entry inh,MARV entry inh,SARS PLP yeast
CCCCNS(=O)(=O)c1ccc2nc(SCC(=O)Nc3cccc(F)c3)[nH]c2c1,n,n,n,n,n,n
CCn1nc(C)c(CN2Cc3ccccc3OC(c3ccccc3OC)C2)c1C (stereo not drawn),n,x,x,x,x,x
CCOC(=O)C1CCN(C2=NC(=O)/C(=C/c3ccc(Cl)cc3)S2)CC1,n,n,n,n,n,n
COc1cc2c(cc1NC(=O)COC(=O)C1CC(=O)N(Cc3ccco3)C1)oc1ccccc12 (stereo not drawn),n,n,4.5µM,n,n,n
CN1CCc2c(OCC(=O)N3N=C(c4cccs4)CC3c3ccc(F)cc3)cccc2C1=O (stereo not drawn),u,-89,n,n,u,n
CC(C)Nc1nc(NC(C)C)nc(N(C)N)n1,n,n,5.6µM,u,n,n
CCc1ccc(NC(=O)NCCc2c(C)nn(C)c2C)cc1,n,n,x,u,x,x
O=C(c1ccco1)c1cn(CC(=O)N2CCCc3ccccc32)c2ccccc12,u,n,11.2µM,n,u,n
N#Cc1c(NC(=O)c2ccc(Cn3cc(Br)cn3)o2)sc2c1CCCCC2,n,n,u,n,n,n
COc1cccc(-n2nc(C(N)=O)c(O)cc2=O)c1,n,n,n,n,n,n
NC(=S)N/N=C/c1ccccc1OCCSc1ccc(Cl)cc1,35µM,-69,u,3.7µM,u,n
S=C(NNc1ccnc2cc(Cl)ccc12)Nc1ccccc1Cl,u,n,u,u,u,n
Cc1cc(Cl)ccc1NC(=O)CCS(=O)(=O)c1ccc2c(c1)CC(C)N2C(=O)C1CC1 (stereo not drawn),n,-65,x,n,x,x
Cc1cc2oc(C(=O)Nc3cccc(-c4nc5ccccc5o4)c3)c(C)c2cc1C,n,n,x,u,u,x
Cc1ccc(NC(=O)Nc2nnc(CSCCOc3ccc(Cl)cc3)s2)cc1,n,n,n,n,n,n
CSc1ccc(CCNc2ncnc3onc(C)c23)cc1,n,-65,x,u,x,x
CC(C)(C)OC(=O)N(CCc1ccccc1)Cc1ccccc1OCc1cccc(NC(=O)C2CC2)c1,n,n,n,x,x,x
CCOc1ccc(NC(=O)/C=C\C(=O)N(c2ccc(C(C)C)cc2)C(C(=O)NCc2ccco2)c2ccc(F)cc2)cc1 (stereo not drawn),n,-61,x,n,x,x
C[N+](C)(CCOc1ccccc1)Cc1ccccc1,n,n,n,x,x,x
COc1cc(-c2nnc(CSc3nnc(Nc4ccc(C(C)C)cc4)s3)o2)cc(OC)c1OC,n,n,7.08µM,u,u,n
O=C(CSc1ncnc2c1nnn2-c1ccc(F)cc1)NCC1CCCO1 (stereo not drawn),16µM,n,n,n,n,n
O=C(Cn1ncc2ccc(Cl)cc21)NCc1ccc(F)cc1,n,n,x,n,n,x
COc1ccccc1NS(=O)(=O)c1ccc(N2CCOCC2)c(NC(=O)c2ccco2)c1,n,n,11µM,x,n,n
COc1ccc(N2C(=O)/C(=C/c3ccc(N(C)C)o3)C(=O)NC2=S)cc1,n,n,n,x,x,n
Cc1ccc(C)c(Cn2c(=O)n(Cc3ccccc3)c(=O)c3c(C)c(C)sc32)c1,n,n,x,n,n,x
SMILES,FMDV antiviral,HCMV inh,HCV inh,LASV entry inh,MARV entry inh,SARS PLP yeast
COc1cc(NC(=O)CCc2c(C)nn(-c3ccc(N4CCCCC4)nn3)c2C)cc(OC)c1OC,n,n,x,n,x,x
COC(=O)C1CCCCN1Cc1ccc2c(c1)CN(C(=O)c1ccc(F)cc1)CCO2 (stereo not drawn),n,x,x,x,x,x
COC(=O)c1c(C)[nH]c(C(=O)OCC(=O)c2ccc(C)s2)c1C,n,n,11µM,u,u,n
Cc1ccc2c(c1)nnn2C1CCN(CC(=O)N2c3ccccc3CC2C)CC1 (stereo not drawn),u,-76.1,n,n,n,n
CC(=O)N(/N=C1\Sc2ccccc2C1=O)c1ccccc1C,n,n,u,u,u,n
CCOc1ccc(C(=O)N(Cc2nc(-c3cccc(C)c3)no2)C(C)C)cc1,n,n,x,u,n,x
CCCCN(CC)CCNC(=O)c1cc2c(C)nc3ccccc3c2o1,n,u,6.3µM,x,x,n

# Screening results: PubChem, National Center for Advancing Translational Sciences (NCATS)
